Screening results from PubChem.
SARS PLpro yeast – SARS-CoV PLP inhibition in yeast. AID 485353. S. cerevisiae expressing SARS-CoV PLpro, growth rescue. 330,000 compounds, 0.19% hits. Potency, µM (doses to about 32.9 µM), most hits filed as activators; note: nearly all actives have a fitted effect of over 55% in size
Pf growth 48h – P. falciparum growth inhibition at 48 hours (one generation); P. falciparum luciferase growth in erythrocytes, 48 h; Potency, µM (top dose mostly 28.7 µM), usual class: inhibitors; 310,000 compounds, 5.9% hits; active = well fitted inhibition curve with a large enough effect; inconclusive = small, poorly fitted or top-dose-only effect, or another doubt; inactive = no such curve, though single readings can be large or run the other way
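Luciferase-expressing P. falciparum in infected erythrocytes (2% hematocrit, 0.1% parasitemia final) in RPMI 1640/0.5% Albumax were exposed to compound for 48 hours at 37 C, 5% CO2; growth read as luminescence.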
Pf growth 96h – inhibits malaria parasite growth, 96 h; P. falciparum luciferase reporter growth, 96 h; Potency, µM (titrated, usually from 28.7 µM), most hits filed as inhibitors; 320,000 compounds, 6.9% hits; active = well fitted inhibition curve with a large enough effect; inconclusive = small, poorly fitted or top-dose-only effect, or another doubt; inactive = no such curve, though single readings can be large or run the other way
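Compounds incubated with erythrocytes infected by luciferase-expressing P. falciparum (2% hematocrit, 0.05% parasitemia final) for 96 hours, 37 C in 5% CO2. Growth inhibition scored as decreased luciferase luminescence.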
RE007 growth inh – less growth of the S. pombe RE007 Vpr strain. Potency, µM (titrated, usually from 92.2 µM), hits mostly inhibitors. S. pombe RE007 Vpr strain, BacTiter-Glo ATP luminescence, 24 h. AID 651644. 360,000 compounds, 0.21% hits; active = well fitted falling curve with a large enough effect; inconclusive = small, poorly fitted or top-dose-only effect; inactive = no such curve, though single readings can be large or run the other way; note: nearly all actives have a fitted effect of over 50% in size
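Fission yeast strain RE007, carrying one chromosomally integrated HIV-1 vpr copy, was seeded at OD 0.01 in PMG+AL medium with 23 nL pinned compound. After 24 h at 30 °C and 99% humidity, viability was read by BacTiter-Glo luminescence.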
NS1 function inh – inhibitors of influenza NS1 protein function; Potency, µM (doses to about 46.1 µM); 270,000 compounds, 0.4% hits; AID 2326; note: actives are rising curves; nearly all actives have a fitted effect of over 50% in size
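Compounds were scored for reversing the slow growth caused by influenza A NS1 in S. cerevisiae, measured by optical density at 600 nm. Assay medium contained 2% galactose at pH 6.0; NS1-free yeast of the same strain were the positive control.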
Of the large screens only hits and unclear results are named; the others gave an inactive call. Most compounds without a hit are left out; they make up all but 9.5% or so of the library. Unless noted, calls come from the whole dose curve.

COc1ccc(S(=O)(=O)N2CCCCCC2)cc1C(=O)N(C)Cc1ccc(C)cc1	Pf growth 48h inconclusive, Pf growth 96h inconclusive (no result: NS1 function inh)
O=C(O)c1cc2n(n1)C(C(F)(F)F)CC(C1CC1)N2 (stereo unspecified)	Pf growth 48h 2.1µM
CC(=O)Nc1ccc(S(=O)(=O)N(Cc2cccnc2)Cc2cc3ccc(C)cc3[nH]c2=O)cc1	Pf growth 48h inconclusive, Pf growth 96h inconclusive
C=CCOc1nc2sc(C)c(C)c2c(=O)n1-c1ccccc1	Pf growth 96h 8.3µM
O=C(CN1C(=O)COc2ccc(Cl)cc21)NC1CC1	Pf growth 96h inconclusive
Cc1ccc(S(=O)(=O)N2C[C@]3(O)C[C@@H]4C(=O)N(c5ccccc5)C(=O)[C@@H]4C[C@]3(OC(=O)Nc3cccs3)C2)cc1	none (no result: SARS PLpro yeast, Pf growth 48h, Pf growth 96h, NS1 function inh)
CCN(CC(=O)Nc1c(F)cccc1F)C(=O)C1CCN(S(=O)(=O)c2ccccc2C(=O)OC)CC1	none (no result: SARS PLpro yeast, Pf growth 48h, Pf growth 96h, NS1 function inh)
O=C(CN(Cc1cccs1)C(=O)CCC(=O)Nc1ccccn1)NCc1ccccc1	none
CC1(C)CC(=O)C2=C(C1)OC(N)=C(C#N)C21C(=O)N(CN2CCOCC2)c2ccccc21 (stereo unspecified)	none
CCOC(=O)c1c(NC(=O)CSc2nnc(-c3c[nH]c4ccccc34)n2CCOC)sc2c1CCCC2	Pf growth 48h 7.4µM, Pf growth 96h 9.3µM, NS1 function inh inconclusive
COc1ccc(OC)c(/C=C/c2ccc3cccc(O)c3n2)c1	Pf growth 48h 4.1µM (no result: RE007 growth inh)
CC(C)(O)C#Cc1ccc(CN2CCC(n3nccc3NC(=O)C3CC3)CC2)cc1	Pf growth 96h inconclusive
N/C(=N\N=Cc1ccc2c(c1)OCO2)NN=Cc1ccc2c(c1)OCO2	none (no result: SARS PLpro yeast, Pf growth 48h, Pf growth 96h, NS1 function inh)
COc1ccc(-c2cc(C(=O)NCc3cccnc3)no2)cc1OC	Pf growth 96h 9.28µM
Nc1ncnc2c1C1(CCCCC1)Cc1ccccc1-2	SARS PLpro yeast inconclusive, Pf growth 96h 8.3µM
O=C(Nc1nc2c(Br)cc(Br)cc2c(=O)s1)C1CCC1	Pf growth 48h 2.33µM
COc1ccc(NC(=O)CN(C)S(=O)(=O)c2ccc3c(c2)CC(C)N3C(C)=O)cc1OC (stereo unspecified)	none
Cc1cccc(NC(=O)CC(C)S(=O)(=O)c2ccc3c(c2)NC(=O)CO3)c1C (stereo unspecified)	Pf growth 48h inconclusive, Pf growth 96h inconclusive
Cc1nn2cnnc2c(C)c1Cc1ccc(Cl)cc1	Pf growth 96h inconclusive
COc1ccccc1NC(=O)N(Cc1ccccc1)c1ccccn1	Pf growth 48h 12µM, Pf growth 96h inconclusive
CCCCCCC(O)(c1ccc(OC)cc1)C(CN1CCOCC1)c1ccccc1 (stereo unspecified)	Pf growth 48h 1.9µM, Pf growth 96h 10µM
COc1ccc(-c2cn(Cc3ccc(C)cc3)nn2)cc1	none
CN1/C(=C\C(=O)c2ccco2)C(C)(C)c2ccccc21	Pf growth 48h 1.7µM, RE007 growth inh inconclusive
CC(C)OC(=O)c1c(N)n(Cc2ccco2)c2nc3ccccc3nc12	none
CCCNC(=O)c1nn2c(C(F)(F)F)cc(-c3ccccc3)nc2c1Br	Pf growth 48h inconclusive, Pf growth 96h 9.3µM
CCOc1ccc(N2C(=O)CC(Sc3nc(CC(C)C)ccc3C#N)C2=O)cc1 (stereo unspecified)	Pf growth 48h inconclusive, Pf growth 96h inconclusive
Oc1cccc(Nc2nc(N3CCOCC3)nc(N3CCOCC3)n2)c1	Pf growth 48h 11.7µM, Pf growth 96h inconclusive
O=C(Nc1ccccc1Br)c1ccccc1-c1ccccc1	Pf growth 96h 7.4µM
CCN(CC)C(=O)CSc1nc2ccccc2c(=O)n1OC	Pf growth 96h 13µM
COc1ccc([N+](=O)[O-])c(OC)c1C(=O)NC(=O)Nc1c(F)c(F)c(F)c(F)c1F	Pf growth 96h 4.65µM (no result: Pf growth 48h)
OCC1OC(c2ccccc2)OC2COC(c3ccccc3)OC12 (stereo unspecified)	none (no result: SARS PLpro yeast, Pf growth 48h, Pf growth 96h, NS1 function inh)
CCc1ccc2[nH]c(=O)c(CN(CCN(C)C)C(=S)NCc3ccco3)cc2c1	Pf growth 48h inconclusive
C[C@@H]1CN([C@@H](C)CO)C(=O)c2cccc(NS(C)(=O)=O)c2O[C@H]1CN(C)CC1CCCCC1	none (no result: Pf growth 48h, Pf growth 96h, NS1 function inh)
Cc1cc(C)c2c(n1)nn1c(N3CCN(c4ccccn4)CC3)cc(C)nc21	Pf growth 96h 3.29µM (no result: RE007 growth inh)
COc1ccc(C2=NN(C(=O)CSc3nc(=O)n4cc(C)ccc4n3)C(c3ccc(C)cc3)C2)cc1 (stereo unspecified)	Pf growth 48h inconclusive, Pf growth 96h 8.3µM (no result: NS1 function inh)
Cc1ccc(CSCCNS(C)(=O)=O)cc1	none (no result: Pf growth 96h)
